Measurements published in article PMC12136788.
Numbering of substitutions follows the chain as printed. Over roughly 5,800 sequences, “enrichment r” has its median near 0.54; the highest 2% begin near 16. The sample as a whole holds a higher share of the highest values than the screen did.

B1: chr3:44491765:44499181:-|three_prime_utr|ENSG00000178917|control|control|control (ssRNA)
RNA: GGGAGUUCUACAGUCCGACGAUCACUAAUCACAGUGGAGACCAUACCUACUUGCUUUUCCUUGGGUCACUAAGGUGGGAGAGUAGGUGCAACUUAGUCUGAUCCUUACUUAGUAGGAAAUUGGGGAUUACAUCUGUCAUUAACCAACAGAGGAUUGAGCAUCA
B2: chr11:59152587:59152688:+|CDS|ENSG00000166801|msi1|FALSE|unique (ssRNA)
RNA: GGGAGUUCUACAGUCCGACGAUCAUUGAAAACUUCAAGAAAAAAAUGAAAGUAAAAAAUGGGGAAACAUUAUUUGAAUUGCAUAGAACAACGUUUGGGAAAGUAACAAAAAAUUCUUCUUCGAUUAAAGUAGUGAAACUUCUUCAACAGAGGAUUGAGCAUCA
B3: chr3:98797769:98798349:-|3pUTR|ENSG00000057019|msi1|total|mutant (ssRNA)
RNA: GGGAGUUCUACAGUCCGACGAUCUUGUUUUUGAUACCUCCUGGCAGCUUCCAUGUCACCACUUGUUCAUACCUGCCCAGAGCCCGUUUCCGACAUGGCAAAACCGAAAUCAUCUGUAAUUUAUCCGCUAACAAUGUAAAACCACAACAGAGGAUUGAGCAUCA
B4: chrX:71101288:71101389:+|CDS|ENSG00000184481|unk|FALSE|unique (ssRNA)
RNA: GGGAGUUCUACAGUCCGACGAUCGGAGGCCCUGCUCACCUCUGAUACGCCACCACCCCCUGCUGACGUCCUCAUGACCCAGGUAGAUCCCAUUCUGUCCCAGGCUCCGACUCUUCUGUUGCUGGGGGGGCUUCCUUCCUCCAGCAACAGAGGAUUGAGCAUCA
B5: chr2:16549458:16552935:-|three_prime_utr|ENSG00000197872|control|control|control (ssRNA)
RNA: GGGAGUUCUACAGUCCGACGAUCUUGCUACUGGAGUCCUUUAACAACAUCUAUAACGAUAAAAAAUUCCUAAUUGUUUGUGGUAGUAUUUUAAUUCUAGAUGUGUUAUCUCUCUGGGAAGUAUAGUUUAUAGAAACACAAAAUCAACAGAGGAUUGAGCAUCA
B6: chr6:73594753:73594854:-|3pUTR|ENSG00000119899|unk|FALSE|unique (ssRNA)
RNA: GGGAGUUCUACAGUCCGACGAUCGGUUCACAUACCUGCCUGCUAGUCGGGCAACAUGAAGUAGGACAGUUCUGUUGAUUUUUUAGGGCCAUACUAAAGGGAAUGAGCUGAAACAGACCUCCUGAUACCUUUGCUUAAUUAAACCAACAGAGGAUUGAGCAUCA
B7: ENSG00000070961:be:win_3151|CDS|ENSG00000070961|bound_else_gene|NA|bound_elsewhere_windowed (ssRNA)
RNA: GGGAGUUCUACAGUCCGACGAUCACAUUACUCUGGGGCCAGCUUAUUUCAACAAUUCCAACUAGCCGUUUAAAAUUCCUCAAAGAAGCUGGUCAUGGAACACAAAAGGAAGAAAUACCUGAGGAGGAAUUAGCAGAGGAUGUUCAACAGAGGAUUGAGCAUCA
B8: chr14:51255895:51255996:+|3pUTR|ENSG00000139921|msi1_unk|FALSE|overlapping (ssRNA)
RNA: GGGAGUUCUACAGUCCGACGAUCGUGAAUCCAUUAGAUUUACAGUAUCGUAAUAUACAAGUUUUCUUUAAAGCCCUCUCCUUUAGAAUUUAAAAUAUUGUACCAUUGAAGAGUUUGGAUGUGUAACUUGUGAUGCCUUAGAAACAACAGAGGAUUGAGCAUCA
B9: chr16:57253408:57253449:+|3pUTR|ENSG00000102931|msi1_unk|total|mutant (ssRNA)
RNA: GGGAGUUCUACAGUCCGACGAUCUGUGUGGCCGAUUACUUAUCAGAAAACAUAUAUGUCAUCUCCCGAACGAAGAAAAAGCACCGCCGUUCAAUUCCCAGUGUGUCCCUUUGAUUUUUUUUUUUUAACCGUAAAAAUAAGAAUCAACAGAGGAUUGAGCAUCA
B10: chr5:111496093:111496242:-|3pUTR|ENSG00000164211|unk|FALSE|unique (ssRNA)
RNA: GGGAGUUCUACAGUCCGACGAUCUUUACAUGUAUAGUUAAAUAUUAAAAUUCAUCUCUUGCAGUUCAAUAAAAGCUAUAGUAUAGAUUUUAUUUUUAAGAAGUUUAUAUAAUUCUUUUGUGAACCAAUAUGUAAAACUAGAAUCAACAGAGGAUUGAGCAUCA
B11: chrX:71300841:71300885:+|3pUTR|ENSG00000147140|msi1_unk|total|mutant (ssRNA)
RNA: GGGAGUUCUACAGUCCGACGAUCCCCCAUAUAUUACCCCUUCAUGUCCUAAAGAAGACAUUUUCUCUCCGAGAUUUUCAUUUCCGUGUAUCUUUAAAAAAAAAUCUUGUGUUAACUUGCCUCCAUCUUUUUCUUGGGUGAGGACAACAGAGGAUUGAGCAUCA
B12: ENSG00000139428:stop:overlap|stop_codon|ENSG00000139428|stop_codon|NA|stop_codon (ssRNA)
RNA: GGGAGUUCUACAGUCCGACGAUCUAUUACUAUUCUUAACACUUACCUGUUCCUGGCUACCAUUUCUCCAUGGCGGGCCUGACUAGGUUUGCUCUGGAAUUAGUCACAGAAAAGGGCCAUACAUUUGCCGAAGAGCUUCAGAAACAACAGAGGAUUGAGCAUCA
B13: chrX:71300841:71300885:+|3pUTR|ENSG00000147140|msi1_unk|FALSE|overlapping (ssRNA)
RNA: B11 RNA with C68U, C69A, C83U, C84A
B14: ENSG00000198589:be:win_9451|3pUTR|ENSG00000198589|bound_else_gene|NA|bound_elsewhere_windowed (ssRNA)
RNA: GGGAGUUCUACAGUCCGACGAUCUUAAACUAUCAUCUCCACCUUCCUUUUGAUUAGCAAUUUGUACUAAGAAACGAAACAAUGUUAUUUGGUGGUGUAUAAUUCUACUUUUCUAGUAGAUUACUGUGUGGAAUUCUGUGAAAACAACAGAGGAUUGAGCAUCA
B15: chr22:45843749:45843850:+|3pUTR|ENSG00000130638|msi1|FALSE|unique (ssRNA)
RNA: GGGAGUUCUACAGUCCGACGAUCAAAUUGCAAGUGUUUGAAGAUUUAUAAGUACAAAUUUGGGAACAUACAAAUCUUUUAGGUAGUAGAGUUUAACGUGUAUAAGCUAAAAGUGAAAGUAACUGAGUGUUCUCUUGUUUCUUUCAACAGAGGAUUGAGCAUCA
B16: chr16:57253408:57253449:+|3pUTR|ENSG00000102931|msi1_unk|FALSE|overlapping (ssRNA)
RNA: B9 RNA with C31U, C32A, C65U, C66A, C83U, C84A, C86U, C87A, C128U, C129A

target: MSI1 full-length (mouse, UniProt Q61474 1-362); assay: nsRBNS (natural sequence RNA bind-n-seq); RBNS binding buffer (assumed for nsRBNS): 25 mM Tris pH 7.5, 150 mM KCl, 3 mM MgCl2, 0.01% Triton X-100, 500 ug/ml BSA, 20 U/ml SUPERase-In, 4 C; UNK is unkempt and MSI1 is Musashi-1; names of the RNAs are library labels; protein concentration not given here; high values mean tight binding
Sequence (Q61474 whole entry): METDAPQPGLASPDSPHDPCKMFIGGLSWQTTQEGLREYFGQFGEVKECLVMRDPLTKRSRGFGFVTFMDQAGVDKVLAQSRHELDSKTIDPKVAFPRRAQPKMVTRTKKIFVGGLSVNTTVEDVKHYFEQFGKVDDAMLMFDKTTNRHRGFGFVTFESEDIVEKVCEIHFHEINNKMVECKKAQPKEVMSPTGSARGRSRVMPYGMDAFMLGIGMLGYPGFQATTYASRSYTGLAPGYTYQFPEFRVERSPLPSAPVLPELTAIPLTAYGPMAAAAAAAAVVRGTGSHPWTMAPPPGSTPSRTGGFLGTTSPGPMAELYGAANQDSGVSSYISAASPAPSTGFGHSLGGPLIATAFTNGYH

Compared with B1, B2 is lower in binding signal: 0.646 enrichment R for the first, 0.574 enrichment R for the second.

First: B3
Second: B4
The binding signal of the first is higher: 0.808 enrichment R for the first, 0.429 enrichment R for the second.

Going from B5 to B6, the binding signal falls from 25 enrichment R to 0.746 enrichment R.

Going from B7 to B8, the binding signal rises from 0.641 enrichment R to 5.27 enrichment R.

First: B9
Second: B10
The binding signal of the first is lower: 0.465 enrichment R for the first, 2.64 enrichment R for the second.

Going from B11 to B12, the binding signal rises from 0.906 enrichment R to 18.8 enrichment R.

Going from B13 to B14, the binding signal falls from 16.5 enrichment R to 1.55 enrichment R.

Compared with B15, B16 is higher in binding signal: 7.75 enrichment R for the first, 21 enrichment R for the second.
